Each structure is given as a SMILES string. The whole screen tested about 360,000 compounds, of which about 11,000 (3.1%) were called active. Roughly 2% stayed inconclusive and do not appear here. Many of the other results were omitted from the sample, so actives are more common in it than they were. A number with no mark means an inactive call. No stated cut-off is given here; in the data, active means fluorescence intensity above about 16000; inconclusive means no clear call, values can overlap the other calls; inactive means below that.

A short description of this test: counter-screen for toxin protease inhibitors: compound fluorescence, primary screen, artefact control for toxin protease inhibitor project, biochemical, multiplex microsphere, HTS (AID 624483). To be noted: compound autofluorescence counterscreen, microsphere flow cytometry; hits give high values.
With `CC(=O)Nc1ccc(-c2ccnc3c2CC(C(=O)NC(C)C)O3)cc1` (stereo not given), the fluorescence intensity was 3750.

Regarding `CC(=O)Nc1cc(C(=O)O)ccc1S(=O)(=O)c1ccc(Cl)cc1`, the fluorescence intensity was 22400 (active).

Take `CN(C)C1CN(Cc2cn(Cc3ccccc3)nn2)S(=O)(=O)C1` (stereo not given): the fluorescence intensity is 4320.

`CC(C)c1nc(-c2ccccn2)no1`: the fluorescence intensity is 21700 (active).

As to `Cc1cccc(-n2c(N)c(C(=O)N3CCN(C)CC3)sc2=S)c1`, the fluorescence intensity is 2920.

As to `O=C(COC(=O)c1ncc(Cl)c(Cl)c1Cl)NNC(=O)c1ccccc1`, the fluorescence intensity is 4100.

With `Cc1nnsc1S(=O)(=O)Cc1ccccc1Cl`, the fluorescence intensity was 22200 (active).

Take `O=C(Nc1nnc(Cc2ccc(Cl)cc2)s1)c1ccncc1`: the fluorescence intensity is 5560.

As to `CCC1(C)Cc2c(sc3[nH]c(=S)n(Cc4ccccc4)c(=O)c23)CO1` (stereo not given), the fluorescence intensity was 2880.

As to `OCCN1CCN(c2ncnc3c2ncn3[C@H]2CN(Cc3ccco3)C[C@@H](CO)O2)CC1`, the fluorescence intensity was 2940.

As for `CC1(Cc2ccccc2C#N)C(=O)Nc2ccc(-c3ccc4[nH]ccc4c3)cc21` (stereo not given), the fluorescence intensity is 3220.

`Cc1ccccc1C1CC(c2cccs2)=NN1S(C)(=O)=O` (stereo not given): the fluorescence intensity was 6430.

For the compound `COc1ccc(-c2cc3nc(NCCOc4ccccc4)ccn3n2)cc1`, the fluorescence intensity was 4480.

Regarding `CCOC(=O)C1=CCC(c2ccc(F)cc2)N(S(=O)(=O)c2ccc(C)cc2)C1` (stereo not given), the fluorescence intensity is 6000.

As to `CCC(=O)N1CCC(C)(C(=O)Nc2cc(OC)c(OC)c(OC)c2)C1` (stereo not given), the fluorescence intensity is 3060.

With `CCn1c(=O)cc(SCC(=O)NCc2ccc3c(c2)OCO3)c2ccccc21`, the fluorescence intensity was 23400 (active).

`COc1ccc([N+](=O)[O-])cc1N(CC(O)Cn1nnc2ccccc21)S(=O)(=O)c1ccc(C)cc1` (stereo not given): the fluorescence intensity was 17900 (active).

`CC(C)(C)c1ccc(CN2C(=O)CN=C(c3ccccc3)c3ccccc32)cc1`: the fluorescence intensity was 16300 (active).

On to `N#Cc1c(NCCO)ccc([N+](=O)[O-])c1NCCO`, for which the fluorescence intensity was 3950.

In the case of `Oc1ccc(CNc2ccccc2O)cc1`, the fluorescence intensity is 3590.

Take `CCN(CC(=O)NCCc1ccccc1)S(=O)(=O)c1ccc(C)cc1`: the fluorescence intensity is 2180.

As for `COc1ccc(C)cc1NC(=O)NCc1ccccn1`, the fluorescence intensity is 2130.

Consider `CN1CCN(C(=O)c2ccc(NC(=O)c3ccc(Br)o3)cc2)CC1`, for which the fluorescence intensity is 5550.

`CCCCOc1ccc(C(=O)NCc2ccncc2)cc1`: the fluorescence intensity is 20300 (active).

On to `O=C(CSc1ncccn1)N1CCCC1`, for which the fluorescence intensity was 5480.

As for `CCOc1c(Nc2cccc(Cl)c2)c(=O)c1=O`, the fluorescence intensity was 4070.

For `CCCNC(=O)C1(C)CCCN(Cc2cccc(C(F)(F)F)c2)C1` (stereo not given), the fluorescence intensity is 3060.

`COC(=O)C1C(=O)CC(C)(O)C(C(=O)OC)C1c1ccc2c(c1)OCO2` (stereo not given): the fluorescence intensity is 8340.

In the case of `C=C(C)c1cccc(C(C)(C)NC(=O)NC2CCCC2)c1`, the fluorescence intensity is 9090.

On to `CCCC1NC(=S)NC(C)=C1C(C)=O` (stereo not given), for which the fluorescence intensity is 4600.

Consider `CC(=O)Nc1ccc(NC(=O)CCCNC(=O)c2ccc(Cl)cc2)cc1`, for which the fluorescence intensity is 5820.

`COc1cccc(NC(=O)CCc2nnc3ccc(N4CCC(C)CC4)nn23)c1`: the fluorescence intensity is 5600.

Regarding `CC(=O)c1cc2c(cc1N)OCO2`, the fluorescence intensity was 22400 (active).

For the compound `COc1ccc2c(c1)C(C)=CC(C)(C)N2C(=O)Nc1ccccc1`, the fluorescence intensity was 2880.

For `Cc1ccc(C(=O)Nc2ccccc2C(=O)NC2CCCCC2)cc1S(=O)(=O)N1CCOCC1`, the fluorescence intensity is 16600 (active).

Regarding `Cc1ccc(CN(CC(=O)NC2CCCCC2)C(=O)c2csnn2)cc1`, the fluorescence intensity is 5650.

Regarding `CN1CC(c2ccccc2)C2(COc3ccccc3C2=O)C12C(=O)Nc1ccccc12` (stereo not given), the fluorescence intensity was 16700 (active).

`COc1ccc(C(=O)CC2C(=O)N(C)C(=O)N(C)C2=O)cc1`: the fluorescence intensity was 3490.

With `CC(=O)Nc1ccc(S(=O)(=O)NCCc2ccccc2)cc1`, the fluorescence intensity was 11200.

Consider `CC1=C(C(N)=O)C(c2ccc(F)cc2)n2nc(CCCO)nc2N1` (stereo not given), for which the fluorescence intensity was 3660.

Regarding `CC(C)(C)NC(=O)CSC(=Nc1ccccc1F)NC#N`, the fluorescence intensity was 21400 (active).

Regarding `Cc1ccc(NC(=O)Nc2ccc3oc(C)nc3c2)cc1`, the fluorescence intensity was 4170.

In the case of `O=C1CCCN1CCCNc1ncnc2c1[nH]c1ccccc12`, the fluorescence intensity is 23000 (active).

With `COCCNC(=S)Nc1cc(S(=O)(=O)N2CCOCC2)ccc1N1CCCCC1`, the fluorescence intensity is 3390.

With `O=C(NCc1ccc(F)cc1)C1CCC(CNc2c(N3CCOCC3)c(=O)c2=O)CC1` (stereo not given), the fluorescence intensity was 4840.

In the case of `O=C(Nc1cccc2cccnc12)c1ccc2sc([C@H]3C[C@H](O)[C@@H](CO)O3)nc2c1`, the fluorescence intensity was 3070.

Consider `Cc1onc(-c2ccccc2)c1-c1nnc(COC(=O)c2ccc(N(C)C)cc2)o1`, for which the fluorescence intensity is 3380.

Turning to `CC(C)Cn1c(CN(Cc2ccccc2)Cc2ccccc2)nc2c1c(=O)n(C)c(=O)n2C`, the fluorescence intensity was 5910.

Regarding `O=C(NCCCNc1ccc([N+](=O)[O-])cc1Cl)c1ccccc1F`, the fluorescence intensity is 4790.

For the compound `NC(c1csc(NC(=O)Nc2cccc(C(F)(F)F)c2)n1)C1CCCCC1` (stereo not given), the fluorescence intensity is 2870.

Take `CCC1CCCCN1S(=O)(=O)Cc1ccccc1Cl` (stereo not given): the fluorescence intensity is 5020.

As for `CCOc1ccc(S(=O)(=O)Nc2nccs2)cc1`, the fluorescence intensity is 4450.

`O=C(N1CCCC1)C12CC3CC(C1)CC(C(=O)N1CCCC1)(C3)C2`: the fluorescence intensity is 2410.

In the case of `CCCNC(=O)c1cc(C2CCCCN2C(=O)OC)on1` (stereo not given), the fluorescence intensity was 3000.

Turning to `CCNC(=O)C1(C)CCCN(C(=O)c2c(C)noc2C)C1` (stereo not given), the fluorescence intensity was 2990.

`Cn1nc(C(F)(F)F)c(C(=O)Nc2cccc(C(F)(F)F)c2)c1SCc1ccc(Cl)cc1`: the fluorescence intensity was 18600 (active).

Consider `CCC(CC)C(=O)Nc1cccc(C(=O)N2CCCC2)c1`, for which the fluorescence intensity was 9330.

Regarding `Cc1cc(C)n2c(Nc3c(C)cccc3C)c(CCc3ccccc3)nc2n1`, the fluorescence intensity is 5430.

On to `COc1ccc(NC(C)=O)cc1NC(=O)CN1CCN(C2c3ccccc3-c3ccccc32)CC1`, for which the fluorescence intensity was 4260.

`CCOc1ccc2sc(NS(=O)(=O)c3ccc(N)cc3)nc2c1`: the fluorescence intensity is 3350.

On to `O=c1ccc(S(=O)(=O)N2CCCC2)cn1Cc1nc(-c2ccccc2)no1`, for which the fluorescence intensity is 3920.

As to `CCc1c(C)nc2ncnn2c1N1CCC(C(=O)NCc2ccc3c(c2)OCO3)CC1`, the fluorescence intensity is 20900 (active).

Regarding `CC(=O)c1c(C)oc2ccc(NS(=O)(=O)c3ccccc3)cc12`, the fluorescence intensity is 5190.

Regarding `O=C(N1CCCCC1)N1CCN(C(=O)N2CCCCC2)CC1`, the fluorescence intensity is 3210.

`CN(C(=O)COC(=O)CCCc1c[nH]c2ccccc12)c1c(N)n(Cc2ccccc2)c(=O)[nH]c1=O`: the fluorescence intensity was 3770.

For `C=C(C)CNC(=S)/N=c1\scc(C)n1CC`, the fluorescence intensity is 8000.

Turning to `O=C(NCc1ccco1)c1cccc(-c2ccc3nncn3c2)c1`, the fluorescence intensity was 3920.

In the case of `O=C(CC1Nc2ccccc2NC1=O)Nc1ccccc1` (stereo not given), the fluorescence intensity is 3710.

As for `OC(c1cc(Cl)cc(Cl)c1)c1ncc(-c2ccccc2C(F)(F)F)[nH]1` (stereo not given), the fluorescence intensity was 2910.

Consider `CCOC(=O)C1CCN(c2ncnc3c2oc2ccc(Br)cc23)CC1`, for which the fluorescence intensity is 22700 (active).

With `COc1ccccc1N1CCN(S(=O)(=O)c2ccc3c(c2)NC(=O)CS3)CC1`, the fluorescence intensity is 5880.

As for `O=c1[nH]cccc1-c1nc2ccccc2n1Cc1ccc(Cl)cc1`, the fluorescence intensity was 4020.

Regarding `CCOC(=O)c1cc(-c2nnc(-c3cc(OC)c(OC)c(OC)c3)o2)c(C)nc1C`, the fluorescence intensity is 3800.

As for `CC(=O)c1c(C)n([O-])c2ccccc2[n+]1=O`, the fluorescence intensity is 23100 (active).

For the compound `CC(C)(C)c1ccc(S(=O)(=O)NC(=O)C2(C)CCN2C(=O)CC2CC2)cc1` (stereo not given), the fluorescence intensity is 4180.

`COc1ccc(C(c2nnnn2C2CCCCC2)N2CCN(c3ccccc3F)CC2)cc1` (stereo not given): the fluorescence intensity was 2590.

As to `CCCCC(=O)N(C)c1c(CC)nc2c(OCc3ccc(S(C)(=O)=O)cc3)cccn12`, the fluorescence intensity was 4320.

For the compound `Cc1ccc(S(=O)(=O)N2CCN(C)CC2)cc1C(=O)NC1CCCCC1`, the fluorescence intensity is 4410.

Turning to `CC(C)C(=O)N1c2ccccc2NC2=C(C(=O)CCC2)C1c1ccc(N(C)C)cc1` (stereo not given), the fluorescence intensity is 3590.

For `O=C(C(Cl)Cl)N1CCN(c2ccccn2)CC1`, the fluorescence intensity was 2340.

Turning to `COCCCn1c(Cc2csc(Nc3cccc(Cl)c3)n2)nnc1SCC(=O)OC1CCCCC1`, the fluorescence intensity is 3010.

For the compound `COc1ccc(S(=O)(=O)N2CCC(C(=O)N3CCc4ccccc4C3)CC2)cc1OC`, the fluorescence intensity was 18500 (active).

For the compound `Cn1sc(=O)c2cc(S(=O)(=O)NC3CC3)ccc21`, the fluorescence intensity is 3800.

As to `N#C/C(=C\c1cccnc1)C(=O)Nc1ccc(SC(F)F)cc1`, the fluorescence intensity is 3830.

`COc1ccc(NS(=O)(=O)c2cccc(C(=O)NCCc3ccc(S(N)(=O)=O)cc3)c2)cc1`: the fluorescence intensity was 8740.

As to `CCOC(=O)c1sc(NC(=O)CSc2nc(C)cc(C(F)(F)F)n2)c(C#N)c1C`, the fluorescence intensity was 20700 (active).

As for `CSCC(NS(=O)(=O)c1ccc(C)cc1)C(=O)O` (stereo not given), the fluorescence intensity is 4880.

For `O=C(Nc1ccc(N2CCOCC2)cc1)c1cccc2c(-c3ccc(F)c(F)c3)coc12`, the fluorescence intensity was 3990.

As for `COC(=O)c1ccc(COC(=O)c2c(C)nn(Cc3ccccc3Cl)c2Cl)o1`, the fluorescence intensity was 10900.

In the case of `COc1ccc(S(=O)(=O)N2CCCC2)c(C)c1C`, the fluorescence intensity was 16000.

As for `Cc1nnc(SCCCn2c(N3CCCCC3)nc3c2c(=O)[nH]c(=O)n3C)s1`, the fluorescence intensity is 20700 (active).

Take `Brc1cc(Br)c(Oc2cc(Br)c(Br)cc2Br)cc1Br`: the fluorescence intensity is 5260.

With `COc1ccc2oc(=O)cc(CN3CCOCC3)c2c1`, the fluorescence intensity is 4180.

Turning to `CCc1ccc2nc(Nc3ncc(C(C)=O)c(C)n3)nc(C)c2c1`, the fluorescence intensity is 3620.

For `O=C(COC(=O)c1ccc(Cl)nc1)NCc1cccs1`, the fluorescence intensity is 4330.
